# High-throughput results: PubChem BioAssay, National Center for Advancing Translational Sciences (NCATS)
# D1 agonist – activates the human D1 dopamine receptor. P21728. HEK293 T-REx D1 cells, calcium flux, agonist mode. hit rate 1% among 360,000. activation, % at 2 µM; also: 0% is about no effect
# Target sequence (P21728 whole entry, looked up): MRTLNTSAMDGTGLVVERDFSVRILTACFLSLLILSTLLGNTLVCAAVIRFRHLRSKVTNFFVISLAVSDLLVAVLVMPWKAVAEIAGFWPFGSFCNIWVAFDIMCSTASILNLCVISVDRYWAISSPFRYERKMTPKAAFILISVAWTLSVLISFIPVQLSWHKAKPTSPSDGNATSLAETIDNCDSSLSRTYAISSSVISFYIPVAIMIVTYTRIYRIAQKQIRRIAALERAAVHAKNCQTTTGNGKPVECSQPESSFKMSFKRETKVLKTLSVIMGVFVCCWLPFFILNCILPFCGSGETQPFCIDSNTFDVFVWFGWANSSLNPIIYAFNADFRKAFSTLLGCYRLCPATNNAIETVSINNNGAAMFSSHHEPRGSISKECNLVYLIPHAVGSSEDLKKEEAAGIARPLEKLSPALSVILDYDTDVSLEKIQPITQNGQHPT
#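 Inducible HEK293 T-REx D1 cells, force-coupled to calcium signalling, were plated at 4000 cells/well with tetracycline and held overnight at 30 C. After no-wash calcium dye loading, compound-evoked calcium rise over 180 s flagged agonists.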
# D1 PAM – enhances dopamine response at the human D1 receptor. potentiation, % at 10 µM. AID 504651. HEK293 TREx D1 cells, calcium flux, dopamine EC20 potentiation. hit rate 0.036% among 360,000; in the data active = potentiation above about 30%; also: 0% is about no effect
# TRHR enhancer – allosterically enhances the human TRH receptor; TRHR cells, fluo-8 calcium fluorescence, EC20 TRH enhancement; enhancement, % at 2 µM; P34981; hit rate 0.66% among 360,000; in the data active = enhancement above about 30%; also: 0% is about no effect
#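 TRHR-expressing cells loaded with fluo-8 calcium dye were read kinetically (ex 480/em 530) during compound addition, then stimulated with an EC20 of TRH (10 nM final). Enhancement of the Gq-mediated intracellular calcium response was scored.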
# D1 antagonist – antagonists of human D1 dopamine receptor; P21728; hit rate 3.2% among 360,000; AID 504652; activity change, negative = inhibition, % at 10 µM; HEK293 TREx D1 cells, calcium flux, dopamine EC80; hits give low values; in the data active = activity change below about -30%; also: % is scaled to controls: 0 for no effect and ±100 for the full control effect
#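 Tetracycline-induced HEK293 Trex D1 cells, force-coupled to calcium, dye-loaded; compounds added and read 180 s, then EC80 dopamine added and calcium flux tracked kinetically another 180 s.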
# TRHR agonist – TRH receptor (human) agonism; P34981; TRHR cells, calcium flux fluo-8, FDSS agonist mode; activation, % at 2 µM; hit rate 0.18% among 360,000; AID 493084; also: 0% is about no effect
#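 Agonist-mode FDSS calcium read (Ex 480/Em 530, 1 s cycles) in 1536-well TRHR cells with fluo-8 dye, after 10-cycle baseline and 23 nL compound addition; TRH at EC20 (10 nM final) added afterwards for the enhancer phase.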
# Active calls of the source: *; / = no result given. In the library only some 4.7% were active in any assay of this set; here they are far more common. Rule as the data show it, unless noted: active = activation above about 30%; inactive = the rest.
SMILES,D1 agonist,D1 PAM,TRHR enhancer,D1 antagonist,TRHR agonist
CCCCC(C(=O)O)C(C)CC(=O)Nc1ccn(-c2ccccc2)n1 (centres undefined),2.3,-4.2,12.2,-59.5*,0.3
CC(Sc1ncnc2sc(-c3ccccc3)cc12)C(=O)N1CCNC1=O (centres undefined),12.9,-1.1,0.0,-40.7*,-0.3
Cc1ccc(C(=O)N2CCN(c3ccc(N4CCOCC4)nn3)CC2)cc1,0.7,-10.6,4.3,-32.1*,-0.4
N#Cc1ccc(COC(=O)C2CC(=O)N(CCc3ccccc3)C2)cc1 (centres undefined),11.7,3.8,-1.6,-1.7,-0.2
COc1ccc(NC(=O)Cc2nnc(SCC(=O)NC3CCCC3)n2C)cc1,-1.7,-9.5,4.4,-7.8,-0.5
CCN1CCN(c2nc3c(S(=O)(=O)c4ccc(C)cc4)nnn3c3ccsc23)CC1,1.9,-0.1,9.7,15.6,0.3
COc1ccccc1CNCC(O)(c1ccc(F)cc1)c1ccc(F)cc1,2.2,-10.3,-8.2,-51.9*,1.1
CSC1=NSC2=NC(=O)/C(=C\c3coc4ccccc4c3=O)C(=N)N12,305.8*,4.2,18.5,-47.6*,120.9*
COCCn1c(C)cc(O)c(C(c2ccc(C)cc2)N2CCCCC2)c1=O (centres undefined),1.9,2.6,-2.5,1.0,-0.2
Cc1nc2nc(C)c(CCC(=O)NC(C)c3ccc4c(c3)OCCO4)c(C)n2n1 (centres undefined),5.6,-7.9,-4.6,-47.6*,-0.1
COc1cccc(N2CCN(C(=O)c3ccc(CS(=O)Cc4ccccc4Cl)o3)CC2)c1 (centres undefined),-0.1,-3.6,0.8,-9.8,-0.7
CCC(C)C(NC(=O)OCc1ccccc1)C(=O)NC(Cc1ccc(O)cc1)C(=O)OC (centres undefined),62.4*,-2.8,2.9,2.8,6.2
CCN(c1ccccc1)S(=O)(=O)c1nnc(NC(=O)C(C)Oc2ccccc2)s1 (centres undefined),0.8,3.5,-0.7,12.4,0.1
O=C(Nc1cnn(Cc2ccc(Cl)cc2Cl)c1)c1noc2c1CCc1ccccc1-2,2.0,-1.6,5.1,6.4,35.3*
CCc1ccccc1NC(=O)CSc1nnc(-c2cc(OC)c(OC)c(OC)c2)o1,3.4,-0.7,-2.8,-7.0,0.3
O=C(CCOc1ccccc1)Nc1ccnn1C1CCN(Cc2ccc(F)cc2)CC1,6.3,0.8,-2.9,-8.8,0.2
CN1C(=O)/C(=C\c2cccc(OCc3ccccc3)c2)SC1=S,1.3,-2.8,4.3,-33.9*,0.5
C=CCN(c1ccccc1)S(=O)(=O)c1cccc(C(=O)NC2CCN(Cc3ccccc3)CC2)c1,3.2,0.6,11.7,-36.9*,0.0
Cc1cc(C(=O)CN2C(=O)NC(C)(CC(C)C)C2=O)c(C)n1-c1ccc2c(c1)OCO2 (centres undefined),4.7,-3.9,-6.2,-45.5*,0.1
C[C@@H](CN1C(=O)C(=O)NC[C@@H]1C)NC(=O)CC12CC3CC(CC(C3)C1)C2,-0.8,0.0,1.2,-2.2,0.2
O=C(COC(=O)c1cnccn1)Nc1ncc(Cl)cc1Cl,4.4,-2.3,-2.6,6.0,0.4
Nc1nnc(SCC(=O)Nc2nccs2)s1,0.8,-5.3,-2.8,-42.8*,1.4
O=C(CSc1ccc(F)cc1)Nc1ccc(N2CCOCC2)c(Cl)c1,13.5,-6.0,-0.2,-22.3,0.0
O=C(c1cc(-c2ccc(Cl)cc2)on1)N1CCc2ccccc2C1,1.7,-4.8,-1.4,-1.4,0.5
CCOc1cc(/C=N/NC(=O)CSc2nncn2C)ccc1OC(=O)c1ccc(Cl)cc1,-0.7,-4.8,30.1*,-54.9*,-0.5
SMILES,D1 agonist,D1 PAM,TRHR enhancer,D1 antagonist,TRHR agonist
CCCNC(=O)c1ccc2nc(-c3ccccc3)c(-c3ccccc3)nc2c1,3.0,0.2,5.3,-13.5,-0.2
O=C1Nc2ccccc2/C1=C/c1ccccc1Cl,-0.3,-9.1,-2.5,-10.0,0.4
C=C(C)C1CC=C(C)/C(=N/NC(=O)c2ccoc2C)C1 (centres undefined),0.6,-6.5,-0.7,-15.3,-0.2
CC(NC(=O)Nc1ccc([N+](=O)[O-])cc1)C(c1cccs1)N1CCCC1 (centres undefined),174.6*,16.8,0.3,159.2,0.9
CN(C)CCCN(C(=O)c1ccc2c(c1)CCCC2)c1nc2cc3c(cc2s1)OCO3,39.5*,-1.6,2.0,-27.4,1.0
CCOC(=O)CSc1nc(-c2ccccc2)nc2ccc(C)cc12,4.7,-3.1,-1.4,-35.1*,2.8
CN(C)CCC=C1c2ccccc2C=Cc2ccccc21,13.4,-4.7,8.8,-100.1*,1.0
O=C(O)c1cc2c(s1)-c1ccccc1OC2,2.2,-2.1,5.8,9.9,-0.1
Cc1nnc(-c2ccc(N3CCCCCC3)c([N+](=O)[O-])c2)o1,1.3,-1.1,-5.5,13.0,0.3
COc1cc(C(=O)Nc2ccccc2N2CCN(S(C)(=O)=O)CC2)cc(OC)c1OC,2.3,2.1,-1.6,9.7,0.1
CCS(=O)(=O)Nc1cccc(C2=NN(C(C)=O)C(c3cccs3)C2)c1 (centres undefined),2.7,-2.8,9.4,-47.0*,0.2
Cc1cccc(NC(=O)c2cccc(C(=O)Nc3cccc(C)n3)c2)n1,1.6,-4.8,4.0,-14.5,-0.3
COc1ccc(C2C(C(N)=O)=C(C)Nc3nc(CCCO)nn32)c(OC)c1 (centres undefined),0.1,2.2,-2.9,3.7,0.0
Fc1ccc(CNC(=S)Nc2ccc(OC(F)F)cc2)cc1,25.5,-6.9,-4.8,-42.3*,1.8
CN(Cc1c(C(=O)N(C)Cc2ccccc2)nc2ccccn12)CC1Cc2ccccc2O1 (centres undefined),2.4,-2.6,3.0,-10.4,-1.2
CCOC(=O)Cc1csc(NC(=O)CSc2ncnc3c2cnn3-c2ccccc2Cl)n1,11.1,-5.5,-1.4,-77.6*,-0.3
COc1ccc(CSC(=N)N)cc1[N+](=O)[O-],2.6,4.2,6.4,2.9,0.7
CCS(=O)(=O)c1nc(S(=O)(=O)c2ccc(C)cc2)c(NCCCOC)s1,0.5,-2.4,9.2,-9.2,-0.1
COc1ccc(N2CCN(C(=O)c3ccc4nc(N5CCC(C)CC5)sc4c3)CC2)cc1,-0.6,-2.0,-1.5,8.2,0.6
O=C1/C(=C\c2ccco2)SC(=S)N1c1ccc(O)cc1,3.0,-2.2,2.6,-31.2*,0.2
CC(=O)c1ccc(C(=O)Nc2ccc3c(c2)C(=O)NC3=O)cc1,-0.3,-8.3,-0.6,-35.2*,0.5
COc1ccc(CCNC(=O)c2cc(-c3ccccn3)nc3ccccc23)cc1,0.3,-4.0,-1.2,-35.4*,-0.4
COc1ccc(-n2ncc(C(=O)NCCCN3CCCCC3)c2C2CCN(C(=O)OC(C)(C)C)CC2)cc1,0.6,-2.9,-0.7,-17.6,2.1
O=C(COC(=O)CSc1nnc(-c2ccc(Cl)cc2)o1)NCc1ccc2c(c1)OCO2,4.0,-16.8,-3.4,-35.6*,-1.8
